According to PubChem BioAssay (NCI):
Compounds without any hit were thinned out: in the full panel of roughly 79,000, 15% have a hit. Values without a mark were called inactive. Activity calls are given as the source filed them. No stated cut-off is given here; in the data, active means growth inhibition above about 70%; inactive means the rest.

What was measured:
[1] = NCI Yeast Anticancer Drug Screen. Data for the rad50 strain (AID 155);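 further: 0% = growth of vehicle-only cultures of the same strain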; conditions: S. cerevisiae rad50 strain growth inhibition; at 50.0 µM; active compounds read high
In short: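 DNA repair mutant yeast, compound exposure, growth read-out; inhibition is taken relative to vehicle.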

[2] = NCI Yeast Anticancer Drug Screen. Data for the mec2-1 strain (AID 157); conditions: S. cerevisiae mec2-1 strain, at 50.0 µM, active compounds read high
In short: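 Mutant yeast (mec2-1) grown with compound; growth inhibition relative to vehicle control reported.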

[3] = NCI Yeast Anticancer Drug Screen. Data for the sgs1 mgt1 strain (AID 161);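 further: 0% = growth of cultures given vehicle only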; conditions: S. cerevisiae sgs1 mgt1 strain, at 50.0 µM, active compounds read high
In short: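 This yeast growth screen uses a strain with defined DNA-repair lesions; compound-treated growth is compared with vehicle-treated growth.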

[4] = NCI Yeast Anticancer Drug Screen. Data for the cln2 rad14 strain (AID 165);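 further: 0% = growth equal to vehicle treated cultures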; conditions: S. cerevisiae cln2 rad14 strain, at 50.0 µM, active compounds read high
In short: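 Readout is yeast growth inhibition versus vehicle-treated controls, using a strain with cln2 and rad14 alterations exposed to compound.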

[5] = NCI Yeast Anticancer Drug Screen. Data for the bub3 strain (AID 167); conditions: S. cerevisiae bub3 mutant strain, at 50.0 µM, active compounds read high
In short: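 In this screen, a yeast mutant lacking normal mitotic checkpoint function is challenged with compound. Relative growth versus vehicle gives the inhibition value.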

[6] = NCI Yeast Anticancer Drug Screen. Data for the mlh1 rad18 strain (AID 175); conditions: S. cerevisiae mlh1 rad18 strain growth inhibition; at 50.0 µM; active compounds read high
In short: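 Genetically defined yeast (DNA repair-deficient) exposed to compounds; growth inhibition determined relative to vehicle.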

Row | SMILES | growth inhibition [1] | growth inhibition [2] | growth inhibition [3] | growth inhibition [4] | growth inhibition [5] | growth inhibition [6]
1 | CC(=O)OCCn1c(Cc2ccc(C)cc2)nn(C(C)=O)c1=O | 16.6% | 5.5% | 11.8% | 3.4% | 5.9% | -0.95%
2 | COc1ccc2nc(C(C)(O)c3ccccc3)ccc2c1 (stereo unspecified) | -1.6% | -8.15% | 6% | -6.85% | 2.65% | -29.1%
3 | CC(C)OC(=O)C(C)(OC(=O)c1ccccc1)c1ccccc1 (stereo unspecified) | 5.35% | -14.8% | 4.35% | -13.1% | 19.1% | 14.3%
4 | OCC1COC(c2ccc(Cl)cc2)O1 (stereo unspecified) | -10.1% | -10.4% | -19.8% | -17.9% | -16.4% | -7.75%
5 | COc1ccc(N=C2S/C(=N\C(=Nc3ccccc3)SCc3ccccc3)N(c3ccccc3)C2=Nc2ccc(OC)cc2)cc1 | -4.55% | -5.85% | -8.25% | 4.05% | -6.8% | 5.25%
6 | O=[N+]([O-])c1ccc2[nH]nc(OCc3ccccn3)c2c1 | 35% | 33.4% | -23.8% | 28.1% | 7.15% | 20.9%
7 | COc1cc(CC(=O)c2ccc3c(c2)OCO3)cc(OC)c1OC | -9.95% | -5.15% | -8.95% | -15.5% | 4.75% | -25.3%
8 | CC(C)CCOC(=O)c1ccccc1OC(=O)Nc1ccc(Cl)cc1[N+](=O)[O-] | -18.9% | -16.3% | -20.4% | -41.4% | 0.05% | -11.3%
9 | C/C=C/C[P+](Cc1ccccc1)(c1ccccc1)c1ccccc1 | 59.6% | 14.9% | 26.2% | -32.1% | 24.6% | 14.3%
10 | O=Cc1cccs1 | 23% | -2% | 7.85% | -14.6% | 8.3% | 33.9%
11 | CC(=O)C(N=Nc1nc2ccccc2[nH]1)C(C)=O | 27.1% | 14.1% | -1.8% | 15.2% | 47.9% | 32.5%
12 | CCOC(=O)C(C)C(=O)OCC | 51.2% | -17.9% | 2.55% | -3.6% | 2.3% | 34.5%
13 | CC(=O)CC(=O)c1cc(C(C)=O)c(O)c(C(C)=O)c1 | -11.8% | 0.75% | 11% | -3.3% | -11.1% | 7.8%
14 | COC1/C=C/OC2(C)Oc3c(C)c(O)c4c(O)c(c(/C=N/OC/C=C(\C)CCC=C(C)C)c(O)c4c3C2=O)NC(=O)C(C)=C/C=C/C(C)C(O)C(C)C(O)C(C)C(OC(C)=O)C1C (stereo unspecified) | -0.15% | -0.5% | -2.65% | -10.9% | -8.95% | 30.4%
15 | CC(=O)c1cccc(NC(=O)c2c(Br)c(Br)c(Br)c(Br)c2C(=O)O)c1 | -7.25% | -12.6% | 2.95% | 0.2% | -0.25% | -3.1%
16 | CC(C)OP(=O)(OC(C)C)C1C(P(=O)(OC(C)C)OC(C)C)C(F)(F)C1(F)F (stereo unspecified) | 11.4% | 10.9% | -7.35% | -2.65% | -2% | 14.3%
17 | COc1ccc(C(O)Cc2cc(=O)cc(-c3ccccc3)[nH]2)cc1 (stereo unspecified) | 2.2% | -4.95% | 2.2% | -40.3% | 9.85% | -1.4%
18 | CCOC(=O)N1CCCCC1 | -3.1% | 5% | 3.05% | -16.1% | -3.3% | 5.95%
19 | CC(C)(C)c1ccc(SC(=O)Nc2cccc(Cl)c2Cl)cc1 | 8.35% | 14.3% | 18.1% | 13.8% | 24.4% | 20.9%
20 | CC(C)(C)NN=C1C(C)(C)C(=NNC(C)(C)C)C1(C)C | -24% | -30.1% | -13.8% | 13.9% | -23.1% | -10.9%
21 | CC1(C)COC(C)(Cc2ccccc2)OC1 | -5.9% | 3.55% | -15.7% | -65.3% | -22.1% | -11.7%

Row | SMILES | growth inhibition [1] | growth inhibition [2] | growth inhibition [3] | growth inhibition [4] | growth inhibition [5] | growth inhibition [6]
22 | O=C1N=C(c2ccccc2)C(c2ccccc2)N1 (stereo unspecified) | -9.3% | 23.1% | 12.9% | -3.85% | -0.4% | 8.65%
23 | CC(CCC(=O)O)C1CCC2C3CCC4CC(OC=O)CCC4(C)C3CC(=O)C12C (stereo unspecified) | -5.9% | -3.25% | -12.8% | 0.15% | -1.6% | -13.9%
24 | Cc1ncc(CO)c(/C=N\NC(N)=S)c1O | 9.85% | 4.7% | 8.3% | -48.5% | -39.1% | -7.25%
25 | CCCCOc1c(Cl)cc(Cl)cc1-c1ccccc1 | 14.7% | 9.6% | 2.55% | -18.2% | 18.5% | 2.25%
26 | COC(=O)/C(=N\NC(N)=O)C(C(=O)C=C(C)C)C(=O)C(=O)Nc1ccc(Cl)c(Cl)c1 (stereo unspecified) | -9% | -40.6% | -34.6% | 12.2% | -17% | -27.6%
27 | CC(=O)OCCOCCN1CCN(c2c(O)c3c(c(O)c2Cl)C(=O)C=CC3=O)CC1 | 79.7% (active) | 88.2% (active) | 90.8% (active) | 87.1% (active) | 89.3% (active) | 89.8% (active)
28 | CN1CCN(C)c2nc3ccccc3nc21 | 0.2% | 3% | 1.8% | -12.1% | -6.85% | -7.05%
29 | COc1cc(C=O)ccc1OC(C)=O | -33.3% | -15.3% | -35.9% | -31.4% | -10.6% | -24.3%
30 | NC(CCCO)C(=O)O (stereo unspecified) | -21.1% | -6.7% | -24.1% | 8.6% | -26.6% | -26.1%
31 | CC(=O)N1OCCc2ccccc21 | 8.2% | -0.15% | -6.65% | -37.5% | -5.5% | -1.45%
32 | O=C(NC(=O)C(Cl)Cl)OC1c2cc(Cl)ccc2-c2c(Cl)cc(Cl)cc21 (stereo unspecified) | 99.1% (active) | 99.5% (active) | 99.3% (active) | 98.8% (active) | 97.8% (active) | 99.2% (active)
33 | Cc1ccc(S(=O)(=O)C(=S)SCc2ccccc2)cc1 | 38.5% | 37.8% | 59% | 19.6% | 35.4% | 33%
34 | COc1cc(C)c(N)cc1N | -2.7% | -16.9% | 11.3% | -14% | -1% | 15.7%
35 | COC(=O)/C=C/c1cc2c(cc1-c1c(C(=O)O)cc(OC)c(OC)c1OC)OCO2 | -11.2% | -0.55% | -18.8% | -3.4% | -28.4% | -8.05%
36 | COc1ccc2ccccc2c1C1/C(=N/O)CCc2ccccc21 (stereo unspecified) | 30.4% | 15.2% | 12.2% | -37.3% | 10.6% | 14.7%
37 | COc1cc2ccccc2oc1=O | 21.3% | 8.85% | 3.8% | 15.2% | 5.2% | 21.6%
38 | CCc1cc2c(cc1COC(C)=O)C(C)(C)CCC2(C)C | -10.8% | -19.4% | 5.5% | -13.8% | 4.3% | -31.9%
39 | NC(CCC(N)C(=O)O)C(=O)O (stereo unspecified) | -25.4% | -20.6% | -25.2% | -13.5% | -13.1% | -18.1%
40 | O=[N+]([O-])c1ccc2nc(Cl)n[n+]([O-])c2c1 | 88.7% (active) | 93% (active) | 91.5% (active) | 89.3% (active) | 91.1% (active) | 91.8% (active)
41 | CCOc1ccccc1N=Nc1c(C)nc(N)nc1OCC | 6.65% | 6.65% | 6.55% | -30.1% | 4% | 14.9%
